Screening data: PubChem, National Center for Advancing Translational Sciences (NCATS)
RECQ1 helicase = RECQ1 (human) helicase inhibition | P46063 | RECQ1 DNA unwinding, red fluorescence kinetic read | Potency, µM (highest dose often 57.3 µM), for the others: at the top dose activity, negative = inhibition, actives largely listed as inhibitors | 240,000 compounds, 0.54% hits;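 also: plate controls were vehicle for no effect and no enzyme for full effect; nearly all actives have a fitted effect of over 30% in size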
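RECQ1T1 50 nM; forked duplex (20 bp + 30-nt ss tails) 200 nM, ATP 2 mM final; pH 8.0, 2 mM MgCl2, 2.5 ug/ml poly(dI-dC); 15 min compound preincubation; discontinuous kinetic read over 2 h at RT.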
APE1 inh = inhibitors of human APE1 endonuclease; P27695; recombinant APE1, TAMRA/BHQ-2 abasic DNA cleavage fluorescence; Potency, µM (top dose mostly 65.8 µM), for the others: top-dose activity change, negative = inhibition, usual class: inhibitors; 350,000 compounds, 0.35% hits; AID 2517;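 also: plate controls were vehicle for no effect and reference inhibitor for full effect; nearly all actives have a fitted effect of over 55% in size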
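0.75 nM APE1 + cpd, 15 min RT; start w/ 50 nM TAMRA/BHQ-2 THF-abasic dsDNA; kinetic fluor 525/598 nm ×3 reads @60 s; Δ(read3−read1); normalized to DMSO and NSC13755 control wells.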
KAT2A inh = GCN5L2 (KAT2A) acetyltransferase inhibition. Q92830. GCN5L2 HAT assay, ThioGlo1 CoA-SH fluorescence. 390,000 compounds, 0.21% hits. AID 504327. Potency, µM (titrated, usually from 58.9 µM), without a hit: at the top dose activity change, negative = inhibition, hits mostly inhibitors
Target sequence (Q92830 whole entry, looked up): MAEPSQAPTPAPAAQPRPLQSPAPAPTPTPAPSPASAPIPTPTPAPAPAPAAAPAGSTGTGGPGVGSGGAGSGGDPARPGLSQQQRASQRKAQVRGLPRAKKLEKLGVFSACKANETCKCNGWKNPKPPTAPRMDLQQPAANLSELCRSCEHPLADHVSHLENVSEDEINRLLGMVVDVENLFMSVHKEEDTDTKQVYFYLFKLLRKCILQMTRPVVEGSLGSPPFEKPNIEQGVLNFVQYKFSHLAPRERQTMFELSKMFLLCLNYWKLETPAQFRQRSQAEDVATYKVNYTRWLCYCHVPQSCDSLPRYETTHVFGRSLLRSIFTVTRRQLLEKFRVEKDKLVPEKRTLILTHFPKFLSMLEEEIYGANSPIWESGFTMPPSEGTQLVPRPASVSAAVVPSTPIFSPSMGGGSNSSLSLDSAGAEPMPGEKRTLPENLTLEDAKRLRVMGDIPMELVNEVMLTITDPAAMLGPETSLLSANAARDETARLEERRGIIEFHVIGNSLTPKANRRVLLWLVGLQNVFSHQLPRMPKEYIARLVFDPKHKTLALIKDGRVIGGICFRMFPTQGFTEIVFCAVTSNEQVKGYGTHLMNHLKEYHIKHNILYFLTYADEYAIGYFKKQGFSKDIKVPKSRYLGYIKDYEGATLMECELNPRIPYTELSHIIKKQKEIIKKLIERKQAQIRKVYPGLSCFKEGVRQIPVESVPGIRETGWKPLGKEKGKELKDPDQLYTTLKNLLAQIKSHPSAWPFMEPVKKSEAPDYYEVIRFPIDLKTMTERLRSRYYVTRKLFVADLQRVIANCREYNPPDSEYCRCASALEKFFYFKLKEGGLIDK
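Enzyme at 20nM final was mixed with library compounds for 15 min at room temperature. Peptide H3(1-25) at 75uM, acetyl-CoA at 70uM and ThioGlo1 at 50uM were then added. Plates were read immediately and after 20 min (Ex340nm/Em540nm).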
TDP1 block = TDP1 (human) enzyme inhibition | 350,000 compounds, 0.28% hits | recombinant TDP1, AlphaScreen DNA substrate cleavage | Potency, µM (series often up to 130 µM), inactives show at the highest dose activity change, negative = inhibition, most hits filed as inhibitors; also: nearly all actives have a fitted effect of over 40% in size
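Compounds were preincubated with Tdp1 (1 nM final) for 15 min at room temperature before substrate (15 nM final) started a 5 min reaction; beads (10 ug/ml final) were then added for 10 min before AlphaScreen detection.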
BLM inh = blocks DNA unwinding by human BLM helicase; 350,000 compounds, 0.2% hits; AID 2528; P54132; recombinant BLM DNA unwinding, fluorescence dequenching; Potency, µM (series often up to 56.1 µM), inactives show at the top dose activity change, negative = inhibition, usual class: inhibitors;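 also: plate controls were vehicle for no effect and no enzyme for full effect; nearly all actives have a fitted effect of over 35% in size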
Starred values were filed as active, the others as inactive; i = inactive; ? = inconclusive; / = not tested or not shown; ! = a repeat was not active; [ ] = remark or other dose. Most compounds without a hit are left out; they make up all but 0.87% or so of the library. Calls follow the shape of the dose curve; as a rule, active = well fitted curve in the direction sought with a large enough effect; inconclusive = small, poorly fitted or top-dose-only effect, or another doubt; inactive = no such curve, though single readings can be large; an effect the other way counts as inactive or inconclusive. Unless noted, % is scaled to controls: 0 for no effect and ±100 for the full control effect; potency is read from the fitted curve at half-maximal effect.

SMILES | RECQ1 helicase | APE1 inh | KAT2A inh | TDP1 block | BLM inh
CN(C)c1ccc(/C=C2\C(=O)NC(=O)N(CCc3ccc(F)cc3)C2=O)cc1 | i | 1% | -8% | -2% | -4%
O=C1NC(=S)NC(=O)C1=Cc1ccc2c(c1)CCN2CCCCl | ? | 18µM* | 3% | / | 16µM*
CC(=O)OCC1=C(C(=O)O)N2C(=O)[C@@H](NC(=O)CCC[C@@H](N)C(=O)O)[C@H]2SC1 | / | / | 8% | / | /
NC(Cc1ccc(Oc2cc(I)c(O)c(I)c2)c(I)c1)C(=O)O (stereo unspecified) | / | / | 14µM* | / | ?
COc1ccccc1/C=C1\C(=O)NC(=S)N(c2ccccc2)C1=O | / | 55% | -8% | / | -2%
O=C1NC(=S)N(c2ccccc2)C(=O)/C1=C/c1ccco1 | / | 17µM* | ? | / | 22µM*
O=C1NC(=O)N(CCc2ccc(F)cc2)C(=O)/C1=C/c1ccco1 | 28µM* | 10µM* | 28µM* | / | -20%
Cc1cc(C)cc(-n2c(C)cc(/C=C3\C(=O)NC(=O)N(C)C3=O)c2C)c1 | -8% | 4% | -3% | 0% | -10%
CO/N=C(\C(=O)N[C@@H]1C(=O)N2C(C(=O)O)=C(CSc3nc(=O)c(O)nn3C)CS[C@H]12)c1csc(N)n1 | / | 14µM* | / | / | /
CN(C)[C@@H]1C(=O)C(C(N)=O)=C(O)[C@@]2(O)C(=O)C3=C(O)c4c(O)cccc4[C@@](C)(O)[C@H]3[C@H](O)[C@@H]12 | 11µM*! | 7.9µM*! | 28µM*! | / | -17%
O=C1NC(=O)N(CCC2=CCCCC2)C(=O)/C1=C\c1cccs1 | 16% | -6% | -26% | 0% | -15%
CCN(CC)c1ccc(/C=C2\C(=O)NC(=O)N(CC3CCCO3)C2=O)cc1 (stereo unspecified) | -4% | 0% | -5% | 3% | 2%
CC(C)C[C@H](CN)CC(=O)O | / | 12% | / | / | /
C/C(CC(=O)Nc1cc(C)ccn1)=N\NC(=O)c1ccncc1 | / | 67% | -5% | 6% | 2%
COc1cc2c(c(OC)c1OC)-c1ccc(OC)c(=O)cc1[C@H](NC(C)=O)CC2 | -2% | -3% | 3%[21.4 µM] | 6% | 2%
C[n+]1cc(P(=S)(c2ccccc2)c2ccccc2)n2ccccc21 | / | / | / | 0% | /
O=C(Nc1cccc(C(=O)Nc2cc(C(=O)Nc3ccc([S+](=O)([O-])[O-])c4cc([S+](=O)([O-])[O-])cc(SOOO)c34)ccc2F)c1)Nc1cccc(C(=O)Nc2cc(C(=O)Nc3ccc([S+](=O)([O-])[O-])c4cc([S+](=O)([O-])[O-])cc([S+](=O)([O-])[O-])c34)ccc2F)c1 | 11µM* | 2.8µM* | -23% | 2.2µM* | 126%
O=C1NC(=O)N(Cc2ccco2)C(=O)/C1=C/c1ccc(-c2cccc([N+](=O)[O-])c2)o1 | ? | 28µM* | 20µM* | / | ?
C=CC[C@]1(O)CC[C@H]2[C@@H]3CCC4=CCCC[C@@H]4[C@H]3CC[C@@]21C | / | 6% | / | / | /
CCC1(C)OC(c2ccccc2)=C/C(=C/C=C2C(=O)NC(=O)NC2=O)O1 (stereo unspecified) | 8.9µM* | 5% | -1% | 3% | -23%
COc1ccc(C(O)P(=O)(OC2CCCCC2)c2ccc(N(C)C)cc2)cc1OC (stereo unspecified) | -5% | 17% | -3% | 4% | -4%
CN(C)c1ccc(/C=C2/C(=O)NC(=O)N(Cc3ccco3)C2=O)cc1 | ? | 28µM* | -9% | 28µM* | -6%
Cn1cccc1/C=C1\C(=O)NC(=O)N(CCC2=CCCCC2)C1=O | 40µM* | -7% | 40% | 5% | -2%
CCCCC/C=C\C/C=C\C/C=C\C/C=C\CCCC(=O)O | 2.2µM*! | ? | 22µM*! | 9% | ?
CN(C)C1C(=O)C(C(N)=O)C(=O)C2(O)C(=O)C3C(=O)c4c(O)cccc4C(C)(O)C3C(O)C12 (stereo unspecified) | i | / | 10µM* | ? | -5%
SMILES | RECQ1 helicase | APE1 inh | KAT2A inh | TDP1 block | BLM inh
Cc1nccc2c1[nH]c1ccc(Br)cc12 | / | -5% | -4% | / | /
COc1ccc2c(c1)[nH]c1c(C)nccc12 | 3% | 7.9µM*! | ? | -1% | 91%
CCOc1cccc(N2C(=O)/C(=C/c3ccco3)C(=O)NC2=S)c1 | / | 11µM* | ? | / | 28µM*
CCN(CC)c1ccc(/C=C2/C(=O)NC(=O)N(Cc3ccco3)C2=O)cc1 | 32µM* | ? | 1% | ? | -1%
CC(=O)O[C@H]1C[C@H](O[C@H]2[C@@H](O)C[C@H](O[C@H]3[C@@H](O)C[C@H](O[C@H]4CC[C@@]5(C)[C@H](CC[C@@H]6[C@@H]5C[C@@H](O)[C@]5(C)[C@@H](C7=CC(=O)OC7)CC[C@]65O)C4)O[C@@H]3C)O[C@@H]2C)O[C@H](C)[C@H]1O[C@@H]1O[C@H](CO)[C@@H](O)[C@H](O)[C@H]1O | / | 3% | / | / | /
Cc1ccccc1N1C(=O)NC(=O)/C(=C\c2ccc3c(c2)CCCN3Cc2ccccc2)C1=O | 3% | -1% | ? | 0% | -22%
COc1cccc(N2C(=O)/C(=C/c3ccc(C)o3)C(=O)NC2=S)c1 | / | 34% | -20% | / | -13%
O=C1NC(=S)N(Cc2ccco2)C(=O)/C1=C\c1cccs1 | 7.1µM* | 3.5µM* | 8.9µM* | / | 28µM*
O=C1C[C@@H]2OCC=C3CN4CC[C@]56c7ccccc7N1[C@H]5[C@H]2[C@H]3C[C@H]46 | / | 1% | / | / | /
Cc1cc(C=C2C(=O)N(C)C(=S)N(C)C2=O)c(C)n1-c1ccncc1 | 25µM* | -4% | -7% | 9% | -9%
C=CCN1C(=O)NC(=O)/C(=C\c2ccc(-c3ccccc3[N+](=O)[O-])o2)C1=O | -3% | -8% | -11% | -3% | -4%
C[C@H](CCC(=O)O)[C@H]1CC[C@@H]2[C@H]3CC[C@H]4C[C@H](O)CC[C@]4(C)[C@@H]3CC[C@@]21C | -23% | ? | ? | ? | ?
C/C1=C\[C@@H](C)C/C=C/[C@H]2[C@@H]3O[C@]3(C)[C@@H](C)[C@H]3[C@H](Cc4c[nH]c5ccccc45)NC(=O)[C@]32C(=O)/C=C/C(=O)[C@@H]1O | i | 16µM* | -1% | -6% | -15%
COc1nc(C)nc(Cl)c1NC1=NCCN1 | -11% | 25% | -8% | 0% | 2%
O=C1NC(=O)N(c2cccc(Cl)c2)C(=O)/C1=C\c1ccc(Sc2nc3ccccc3[nH]2)o1 | 13µM* | ? | ? | / | -13%
NC(=O)CI | ? | 0% | 10µM* | / | /
C=CCN1CC[C@]23CCCC[C@H]2[C@H]1Cc1ccc(O)cc13 | / | -6% | / | / | /
[O]=[Cr](=[O])([OH])[O][Cr](=[O])(=[O])[OH] | 13µM* | 25µM*! | ? | 6.3µM*! | 1µM*
